The results in this text go back to PMC4336329 (PLoS ONE, 2015).

The whole screen tested about 310,000 compounds, of which about 14,000 (4.5%) showed an effect of 50% or more. Effects have a minus sign here. Many of the other results were omitted from the sample, so strong results are more common in it than they were.
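Also: peak tail current of the secondary pulse compared with the same well before compound.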

Sequence of human ether-à-go-go-related gene (hERG) potassium channel (Q12809 whole entry, looked up): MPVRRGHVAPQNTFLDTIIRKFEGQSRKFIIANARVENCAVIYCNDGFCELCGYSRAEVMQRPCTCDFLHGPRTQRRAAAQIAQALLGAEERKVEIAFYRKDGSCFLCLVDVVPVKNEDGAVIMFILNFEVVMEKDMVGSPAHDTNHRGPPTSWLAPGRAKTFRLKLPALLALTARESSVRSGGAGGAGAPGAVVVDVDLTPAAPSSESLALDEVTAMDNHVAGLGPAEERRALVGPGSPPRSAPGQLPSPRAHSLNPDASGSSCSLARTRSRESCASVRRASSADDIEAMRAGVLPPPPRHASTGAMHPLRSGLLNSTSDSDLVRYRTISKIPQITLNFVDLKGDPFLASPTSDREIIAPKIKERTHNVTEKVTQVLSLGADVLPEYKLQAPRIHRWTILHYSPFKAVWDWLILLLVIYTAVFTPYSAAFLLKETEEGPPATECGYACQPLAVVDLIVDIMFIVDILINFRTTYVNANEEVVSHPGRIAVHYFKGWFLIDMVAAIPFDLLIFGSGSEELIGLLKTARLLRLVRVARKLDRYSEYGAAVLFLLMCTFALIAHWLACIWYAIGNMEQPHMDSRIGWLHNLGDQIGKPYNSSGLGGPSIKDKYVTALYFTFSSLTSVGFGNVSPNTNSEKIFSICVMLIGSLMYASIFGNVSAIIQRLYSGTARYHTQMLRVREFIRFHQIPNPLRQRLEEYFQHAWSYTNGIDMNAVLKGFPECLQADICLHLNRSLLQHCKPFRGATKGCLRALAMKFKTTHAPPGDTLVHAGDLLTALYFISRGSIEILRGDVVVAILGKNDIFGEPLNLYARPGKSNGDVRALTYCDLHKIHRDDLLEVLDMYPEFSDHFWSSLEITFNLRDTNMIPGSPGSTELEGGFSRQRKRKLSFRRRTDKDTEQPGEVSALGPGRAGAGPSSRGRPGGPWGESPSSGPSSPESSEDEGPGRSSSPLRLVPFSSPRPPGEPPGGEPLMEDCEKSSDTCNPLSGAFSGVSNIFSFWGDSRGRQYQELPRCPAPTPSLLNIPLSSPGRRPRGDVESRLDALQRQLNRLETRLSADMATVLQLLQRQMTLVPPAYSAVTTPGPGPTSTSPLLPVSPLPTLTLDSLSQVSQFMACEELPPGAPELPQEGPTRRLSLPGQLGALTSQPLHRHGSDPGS

This assay has as its target human ether-à-go-go-related gene (hERG) potassium channel (human, UniProt Q12809). The experiment in a line: primary screen, population patch clamp on CHO cells stably expressing hERG; higher = less effect of the substance.
As to `COCc1ccc(CN2CCCC(CO)(Cc3cccc(Cl)c3)C2)o1` (centres unmarked), the “hERG current change (%, negative = inhibition) at 10uM” value is -46.1%.

For `O=C(CN1CCC(C(=O)c2ccc3c(c2)OCCO3)CC1)NCc1ccc(F)cc1`, the “hERG current change (%, negative = inhibition) at 10uM” value is -30.2%.

On to `Cc1cccc(NC(=O)COC(=O)c2ccc([N+](=O)[O-])o2)c1C`, for which the “hERG current change (%, negative = inhibition) at 10uM” value amounted to 8.7%.

For `COc1ccccc1CNc1ncc(-c2ccc(F)cc2)n1C.O=C(O)C(=O)O`, the “hERG current change (%, negative = inhibition) at 10uM” value was -62%.

Turning to `CC(CCc1ccccc1)N1CCN(C)CC1` (centres unmarked), the “hERG current change (%, negative = inhibition) at 10uM” value was -20.4%.

For `C=CCNC(=O)c1ccc2nc(-c3ccccc3)c(-c3ccccc3)nc2c1`, the “hERG current change (%, negative = inhibition) at 10uM” value is listed as -15.4%.

With `O=C1CCN(CCc2ccccc2)CCN1[C@H](CO)Cc1ccccc1`, the “hERG current change (%, negative = inhibition) at 10uM” value worked out at -44.4%.

Turning to `CC(C)(C)OC(=O)N[C@@H](CCCCNC(=O)OCc1ccccc1)c1nnc([C@H](CCCCNC(=O)OCc2ccccc2)NC(=O)OC(C)(C)C)o1`, the “hERG current change (%, negative = inhibition) at 10uM” value is recorded as -22.6%.

On to `COc1cccc(CNC(=O)c2nnn(CC(=O)Nc3ccc(C)c(C)c3)c2N)c1`, for which the “hERG current change (%, negative = inhibition) at 10uM” value came out at 1.8%.

`CCOC(=O)c1cc(-c2ccccc2)n(CCC(=O)N2CCN(c3ccc(OC)cc3)CC2)c1C`: the “hERG current change (%, negative = inhibition) at 10uM” value is on record as -25.5%.

Turning to `O=C(CSc1nnnn1-c1ccccc1)Nc1ccc(Cl)cn1`, the “hERG current change (%, negative = inhibition) at 10uM” value is reported as 2.66%.

On to `COc1ccc2nc(SC(C)C(=O)NC3(C#N)CCCCC3)[nH]c2c1` (centres unmarked), for which the “hERG current change (%, negative = inhibition) at 10uM” value is recorded as -20.1%.

Regarding `Cc1cccnc1CN1CCN(Cc2nc(Cc3cccc(F)c3)no2)CC1`, the “hERG current change (%, negative = inhibition) at 10uM” value is -29.5%.

Regarding `Cc1cc([N+](=O)[O-])nn1CCCC(=O)NCc1ccc(F)cc1`, the “hERG current change (%, negative = inhibition) at 10uM” value is listed as -0.962%.

For `c1ccc(CN2CCN(CCCNc3ccc4nnc(-c5ccccc5)n4n3)CC2)cc1`, the “hERG current change (%, negative = inhibition) at 10uM” value is reported as -59.7%.

Take `CS(=O)(=O)c1nc(S(=O)(=O)c2ccc(Cl)cc2)c(N2CCC3(CC2)OCCO3)s1`: the “hERG current change (%, negative = inhibition) at 10uM” value is given as -59.3%.

Regarding `Cc1ccc(S(=O)(=O)N2CCCCC2)c2nsnc12`, the “hERG current change (%, negative = inhibition) at 10uM” value is given as -54.9%.

With `COc1cc(/C=C/C(=O)OCC(=O)NCc2ccco2)ccc1OC(F)F`, the “hERG current change (%, negative = inhibition) at 10uM” value is listed as 6.87%.

For the compound `COc1ccc(S(=O)(=O)N(CCC(=O)O)Cc2ccccc2)cc1`, the “hERG current change (%, negative = inhibition) at 10uM” value was found to be 13.7%.

As to `CCN(CC)Cc1ccccc1CNC(=O)c1cccc(S(=O)(=O)Nc2ccc3c(c2)OCO3)c1`, the “hERG current change (%, negative = inhibition) at 10uM” value was -71.3%.

Take `CC1(c2nnc(Cc3ccccc3)o2)CC(c2ccccc2)=NO1` (centres unmarked): the “hERG current change (%, negative = inhibition) at 10uM” value is given as -18%.

As to `COc1ccc(C(=O)N2CCC3(CC2)NCCc2[nH]cnc23)cc1`, the “hERG current change (%, negative = inhibition) at 10uM” value came out at -18.8%.

For the compound `CCCOc1ccccc1/C=C1\SC(N2CCCCC2)=NC1=O`, the “hERG current change (%, negative = inhibition) at 10uM” value is recorded as -12.3%.

Take `C/C(=N/NS(=O)(=O)c1ccc(C)cc1)c1ccc2c(c1)OCO2`: the “hERG current change (%, negative = inhibition) at 10uM” value is listed as 13%.

For the compound `COc1ccc(-n2c(SCC(=O)NNC(=O)c3ccc(C)cc3)nnc2-c2ccncc2)cc1`, the “hERG current change (%, negative = inhibition) at 10uM” value is -58.6%.

With `CCc1nnc(NC(=O)c2ccc(S(=O)(=O)N(CC)Cc3ccccc3)cc2)o1`, the “hERG current change (%, negative = inhibition) at 10uM” value came out at -12.9%.

For `COCc1ccc(C(=O)NC2CCCN(Cc3ccccc3F)C2)o1` (centres unmarked), the “hERG current change (%, negative = inhibition) at 10uM” value was found to be 11.2%.

Regarding `CC(C)CCNC(=O)c1csc2c1CCCCC2`, the “hERG current change (%, negative = inhibition) at 10uM” value is 2.04%.

In the case of `Cc1nn(-c2ccccc2)c2c1C(c1ccc(F)cc1F)C(C#N)=C(N)O2` (centres unmarked), the “hERG current change (%, negative = inhibition) at 10uM” value is on record as -9.42%.

Take `Cl.O=C(c1ccc(Cl)cc1)N1CCN(CCc2ccccn2)CC1`: the “hERG current change (%, negative = inhibition) at 10uM” value is recorded as -69%.

As for `O=C(CCCN1C(=O)c2ccccc2C1=O)Nc1cccc(S(=O)(=O)NC2=NCCC2)c1`, the “hERG current change (%, negative = inhibition) at 10uM” value is 13.5%.

`Cc1ccc(CSc2ccc3nnc(-c4cccnc4)n3n2)cc1`: the “hERG current change (%, negative = inhibition) at 10uM” value is -79.3%.

Regarding `CCCCCCSc1ccc([C@@H]2[C@H]3C(=O)N(C)C(=O)[C@H]3[C@]3(C(=O)OC)CCCCN23)cc1.O=C(O)C(F)(F)F`, the “hERG current change (%, negative = inhibition) at 10uM” value was determined as -10.9%.

As for `CCc1[nH]c(=S)c(C#N)c(-c2ccccc2)c1C(=O)OC`, the “hERG current change (%, negative = inhibition) at 10uM” value is listed as 25.5%.

For `CCOC(=O)c1c(C)[nH]c(C(=O)OC(C)C(=O)NCc2ccccc2)c1C` (centres unmarked), the “hERG current change (%, negative = inhibition) at 10uM” value came to 17.4%.

For the compound `COc1ccc(CC(=O)c2ccc(O)cc2O)cc1`, the “hERG current change (%, negative = inhibition) at 10uM” value is -3.19%.

Consider `CCC1=NN(C(=O)c2cccnc2)C(O)(C(F)(F)F)C1` (centres unmarked), for which the “hERG current change (%, negative = inhibition) at 10uM” value came out at 3.08%.

For `CCc1c(C(=O)NCCc2cccc(C)c2)[nH]c(C)c1C(C)=O`, the “hERG current change (%, negative = inhibition) at 10uM” value is on record as 12.2%.

`C/C(=N\OC(=O)Nc1ccccc1)c1ccc(C)cc1`: the “hERG current change (%, negative = inhibition) at 10uM” value was determined as -15.9%.

Regarding `CCCCOC(=O)c1cc(=O)[nH]c2ccc(C)cc12`, the “hERG current change (%, negative = inhibition) at 10uM” value was 5.6%.

Consider `O=C1C(Cc2ccc3[nH]ccc3c2)NC(=S)N1c1ccccc1` (centres unmarked), for which the “hERG current change (%, negative = inhibition) at 10uM” value is on record as 7.61%.

Consider `Cc1cc(Br)ccc1NC(=O)c1ccco1`, for which the “hERG current change (%, negative = inhibition) at 10uM” value is 0.934%.

Take `COc1ccc(NC(=O)CN(C)C(=O)c2ccc(=O)[nH]c2)cc1`: the “hERG current change (%, negative = inhibition) at 10uM” value is 21.7%.

For `C=CCn1c(SCc2ccc(C#N)cc2)nnc1-c1cccc(Cl)c1`, the “hERG current change (%, negative = inhibition) at 10uM” value is listed as -72.7%.
